Laboratory results taken from publication PMC7819943, “Rice protein-binding microarrays: a tool to detect cis-acting elements near promoter regions in rice”.
The full ranking holds about 39,000 sequences; the median of “fluorescence intensity (a.u.)” is about 4,300, and the highest 2% start at about 39,000. Many of the other results were omitted from the sample, so the highest values are more common in it than they were.

Biological target: T1, OsSMF1 (Oryza sativa, UniProt Q6ZLB0 1-436)
T1 sequence: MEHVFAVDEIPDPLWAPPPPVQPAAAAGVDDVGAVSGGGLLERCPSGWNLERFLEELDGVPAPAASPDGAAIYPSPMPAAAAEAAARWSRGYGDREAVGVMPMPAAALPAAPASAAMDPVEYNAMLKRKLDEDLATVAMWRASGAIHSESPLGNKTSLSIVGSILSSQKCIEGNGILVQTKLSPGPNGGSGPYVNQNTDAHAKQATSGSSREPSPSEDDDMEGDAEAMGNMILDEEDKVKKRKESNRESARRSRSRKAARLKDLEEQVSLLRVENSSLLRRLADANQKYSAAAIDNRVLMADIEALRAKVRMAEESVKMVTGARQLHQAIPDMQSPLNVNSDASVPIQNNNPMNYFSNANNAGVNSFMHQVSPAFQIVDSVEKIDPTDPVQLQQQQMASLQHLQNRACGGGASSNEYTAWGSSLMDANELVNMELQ
Assay: protein-binding microarray (RPBM); PBS, 2% BSA, 51.3 ng/ul salmon testes DNA, 50 uM zinc acetate, 200 nM TF, 25 C, 1 h; high values mean tight binding
Settings: protein: recombinant; tags: N-terminal polyhistidine and DsRed monomer fusion (pET32a); chain copies: 2; label: CyDye5-dUTP incorporated in the synthesized complementary strand; 3' TTTTT single-stranded linker to array surface; dsDNA, one strand shown
How it was run: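 Ni–NTA purification followed expression in E. coli BL21-CodonPlus of transcription factors fused N-terminally to a polyhistidine tag and DsRed. At 200 nM in PBS with 2% BSA, salmon testes DNA and 50 µM zinc acetate, the protein was incubated for 1 h at 25 °C with a custom Agilent array that had been primer-extended with Cy5-dUTP and blocked with 2% BSA. After washing, the array was read on an Axon 4000B scanner. The binding signal is per-feature fluorescence intensity in arbitrary units.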

Sequence	binding signal
GTTCGGTTTCGCGGTCAAGCGCGTGACGTGAGGTCGCCCACGGAGTCACCTAGTGCAG	5720 fluorescence intensity (a.u.)
CGTAGAGGAATAACAATGGAACGTCATCCCTCTCTGTTCGCGGAGTCACCTAGTGCAG	4120 fluorescence intensity (a.u.)
ACTAAGCTGCCACGTGGATGCCACGTCAGCGAAAACCACCCGGAGTCACCTAGTGCAG	61800 fluorescence intensity (a.u.)
AAATCAGGAGCCTCTGCCATTGGTTTGTGAAGCTACATCGCGGAGTCACCTAGTGCAG	65500 fluorescence intensity (a.u.)
TTTCAGTAGCGTCGGCTGCTCTATCTACTTGCATTGCCTGCGGAGTCACCTAGTGCAG	41000 fluorescence intensity (a.u.)
CATAGATCTTTTGACTAGGTTTTCGTTCCACGTGGCATCACGGAGTCACCTAGTGCAG	12900 fluorescence intensity (a.u.)
GATGTGACGTGATGTGATGGAAAGTTGGGAGTTGGGGAAACGGAGTCACCTAGTGCAG	6040 fluorescence intensity (a.u.)
CTCTAAATTTGTGCAGATGTGTCACCTAGATCCCTGAACTCGGAGTCACCTAGTGCAG	4340 fluorescence intensity (a.u.)
GCGCGCGCGCGCGGGCATAGGCGACGCCGCGACGGTGCGGCGGAGTCACCTAGTGCAG	3890 fluorescence intensity (a.u.)
CCTGCAGCCAGGTCCTCGTATCATAGATGACGACGACTTCCGGAGTCACCTAGTGCAG	4660 fluorescence intensity (a.u.)
ACCTACATGTGCGTAATATTCGTGGACACCAGGATTTAAACGGAGTCACCTAGTGCAG	3510 fluorescence intensity (a.u.)
ATTTTGGTCAAATTTAAACTAATCTAAGTTTGACTAATTTCGGAGTCACCTAGTGCAG	8280 fluorescence intensity (a.u.)
TTGCCGTATCGGCTCGCCTGAAAGCGTGTCATTAGCATGACGGAGTCACCTAGTGCAG	3950 fluorescence intensity (a.u.)
CCGGATCGAATTGCCACGTAAGCGTCACGTCACTGCCACACGGAGTCACCTAGTGCAG	17100 fluorescence intensity (a.u.)
TGTTCATCCAAGGAGATTATCAGGTTGTTTGTATATATAACGGAGTCACCTAGTGCAG	26400 fluorescence intensity (a.u.)
TTAGCCATTGCTACTTGCTTGCAGCGCGCGTGTCGGCTAGCGGAGTCACCTAGTGCAG	25300 fluorescence intensity (a.u.)
AGAGCCGAGGCCCGAATTCCTCCGGTCCTCCTCGTGACCCCGGAGTCACCTAGTGCAG	15400 fluorescence intensity (a.u.)
CTCGACATTGCTGGCAATGCCTGGGAGATTGCTTGCCATGCGGAGTCACCTAGTGCAG	3180 fluorescence intensity (a.u.)
GCTCCTCCCGTGCCGCCGCCGTCTCGCGCCAGTGCGTCTCCGGAGTCACCTAGTGCAG	3330 fluorescence intensity (a.u.)
AGCCCACGTCCAGCTCACACACGCACCCACAACCGACCCACGGAGTCACCTAGTGCAG	6070 fluorescence intensity (a.u.)
CTTGGCCCAGAAACAACACACACACTCAAATCTGGATCCACGGAGTCACCTAGTGCAG	3790 fluorescence intensity (a.u.)
GACTACGCGTACGCCACGCCACAACGCTTCTCGCTCTCCCCGGAGTCACCTAGTGCAG	4510 fluorescence intensity (a.u.)

Sequence	binding signal
GATATATCCACATCAGCGTGCATACAAGTGTGTCAAAGCTCGGAGTCACCTAGTGCAG	8160 fluorescence intensity (a.u.)
GTCGGATCCCCGCGCAATCATACACACGTGTCGCCGTCGCCGGAGTCACCTAGTGCAG	8730 fluorescence intensity (a.u.)
CTGGCACGTAAGCGTTACCGTGGCATGCCACGTCATCTCACGGAGTCACCTAGTGCAG	39600 fluorescence intensity (a.u.)
ACTGTTATTCCTACAGGCCAAAGCTGACCTAACCAATTCACGGAGTCACCTAGTGCAG	46800 fluorescence intensity (a.u.)
TGCTTAGCCGTGCGGCCCGTGCGGCGTCAATGGCGTGGCGCGGAGTCACCTAGTGCAG	4440 fluorescence intensity (a.u.)
GCGTGGAGTGGAGAGTGGAGAGGCATGGGAGGCATGGCAGCGGAGTCACCTAGTGCAG	42900 fluorescence intensity (a.u.)
CGAGAGCGAACGGCCGTCTGCCACGTCACTTTCGCCACCCCGGAGTCACCTAGTGCAG	41900 fluorescence intensity (a.u.)
TTATCTCCAATTTAAGCAACCAGAGGAATATATATGCTTGCGGAGTCACCTAGTGCAG	53500 fluorescence intensity (a.u.)
AATACTTTATGCAGGTGTTCAAATGTTCGATGTGACAGGGCGGAGTCACCTAGTGCAG	3150 fluorescence intensity (a.u.)
CCACGCGCTCTATAAGTAGACGGCTCTTCGGCGCGTGTCACGGAGTCACCTAGTGCAG	3400 fluorescence intensity (a.u.)
ACTTTCTTGAATTTAATGCGTGACTCTCCATTCGTCCACACGGAGTCACCTAGTGCAG	3620 fluorescence intensity (a.u.)
CAGTTGACCGCCACGTAGAACCTGTTCCTCCAGCTCACCACGGAGTCACCTAGTGCAG	9340 fluorescence intensity (a.u.)
AAACCATTCGCCCGATTTGATCCACATCACCACTTTGGTTCGGAGTCACCTAGTGCAG	10400 fluorescence intensity (a.u.)
CTTCGCTCTCTTTTCCATTGCAGAGCCCTCACGCTTCCGCCGGAGTCACCTAGTGCAG	3570 fluorescence intensity (a.u.)
GCCAATGCCATGTCCTCTGCGGCCTGCTTGCTGGTGAACTCGGAGTCACCTAGTGCAG	46600 fluorescence intensity (a.u.)
GTAGCGGCTGCGGCGCTCCAGCTCCTCGGAGGCCCGGTCCCGGAGTCACCTAGTGCAG	3790 fluorescence intensity (a.u.)
AAGAGATCCTTGTGTTTCGGAAGAATTTTGGTTGGTGTATCGGAGTCACCTAGTGCAG	23500 fluorescence intensity (a.u.)
TGTATTTGCTACCGTTTTCCAATATGTACCGTCATGTTTCCGGAGTCACCTAGTGCAG	3920 fluorescence intensity (a.u.)
TCAGATAGCCACCATGACATGTATCAGTACATGCAGTGATCGGAGTCACCTAGTGCAG	4480 fluorescence intensity (a.u.)
TGCCAATGGTGTGTGCAATTGCAACATGCGTTTGGTTGTGCGGAGTCACCTAGTGCAG	4100 fluorescence intensity (a.u.)
AGCACCACGGTCAATGCCACGTATGTGCCACGTCATCCAACGGAGTCACCTAGTGCAG	46600 fluorescence intensity (a.u.)
CGGCCCACCCACCAACCACCACCACCACCACCACACCCGCCGGAGTCACCTAGTGCAG	3740 fluorescence intensity (a.u.)
